INHIBITION data for 70 compounds are collected here from ChEMBL document CHEMBL4513216, “Probing the Open Global Health Chemical Diversity Library for Multistage-Active Starting Points for Next-Generation Antimalarials” (ACS Infect Dis, 2020).

Out of some 68,000 compounds screened, about 2,700 (4%) showed an effect of 50% or more. Many of the other results were omitted from the sample, so strong results are more common in it than they were.

The subject of this experiment is Plasmodium berghei. As to the kind of experiment: Screen against P. berghei liver stage (PbLuc), transformed with Luciferase, at 2uM. Format: functional, HepG2. To be noted: tested at 2 uM.
With `CCN(C(=O)NCCc1ccccc1Cl)C(C)CS(C)(=O)=O` (stereo not given), the INHIBITION was 34.46%.
Regarding `CC(c1ccco1)N(C(=O)c1cc2c([nH]c1=O)CCCC2=O)C1CC1` (stereo not given), the INHIBITION stood at -8.3%.
As for `CC1CN(Cc2noc(C3CC3)n2)CCN1Cc1nccn1C` (stereo not given), the INHIBITION was 14.82%.
In the case of `CCc1nnc2n1CCN(Cc1nc(-c3ccoc3)no1)C2`, the INHIBITION is on record as 73.05%.
Next, `CC(=O)N1CCCC1c1cc(N2CCN(CC3CC3)CC2)cc(C)n1` (stereo not given): 6.89%; `CC(C)NC(=O)c1nnn(-c2cccc(C(F)(F)F)c2)c1C1CC1`: -66.52%; `COc1cccc(OC)c1C(C(=O)O)N(C)Cc1c(C)n[nH]c1C` (stereo not given): 17.2%.
Consider `CC(C)c1nc(C2CCCN2Cc2nccn2CC(F)(F)F)no1` (stereo not given), for which the INHIBITION is reported as -20.05%.
`O=C(c1ccc(F)c(Br)c1)N1CCCN2CCCC2C1` (stereo not given): the INHIBITION is on record as -4.48%.
Next, `Clc1cccc(C(CNCc2ccccn2)N2CCOCC2)c1` (stereo not given): 20.8%; `CCc1nn(C)c2[nH]nc(NC(=O)c3cccnc3OCC(C)C)c12`: 5.94%; `CC1CCc2nc(O)c(C(=O)NCCN(C)C)cc2C1` (stereo not given): 27.24%.
The same measure for `CN(Cc1cccc(F)c1)C(=O)CN1CCCC(Cn2cncn2)C1` (stereo not given): 53.1%; for `CCC(C)N(Cc1ccncc1)C(=O)CCC(=O)OC` (stereo not given): -28.11%.
The same measure for `CN1C(=O)C(C)(C)COc2cc(NS(=O)(=O)Cc3ccccc3)ccc21`: -18.38%.
In the case of `CS(=O)(=O)N1CC2(CCN(C(=O)c3csnn3)CC2)c2ccccc21`, the INHIBITION is given as 54.01%.
The same measure for `c1cncc(N2CCO[C@H]3CN(CC4CCOC4)C[C@H]32)c1` (stereo not given in full): 19.51%; for `O=C(NCCN1CCOCC1)c1ccn(COc2ccc(F)cc2)n1`: -10.62%; for `NCc1n[nH]c(=O)n1-c1ccccc1Oc1ccccc1`: 28.73%.
`CCCNC(=O)c1nc2c(o1)CN(C(=O)CN(C)C)C2`: the INHIBITION is -31.4%.
Next, `CSCCC(=O)N1CCC(CCC(=O)NCC2CCCO2)CC1` (stereo not given): 20.71%; `c1cncc(-c2noc(C3CN(Cc4cccs4)C3)n2)c1`: 51.71%; `Cc1nn(C2CCCCC2)c2nc(C(C)(C)CN3CCOCC3)[nH]c12`: 48.54%.
Turning to `CS(=O)(=O)c1ccc(C(=O)NCc2nc3cc(F)ccc3[nH]2)cc1`, the INHIBITION stood at 44.61%.
Consider `CSc1ncccc1C(=O)NCc1ccc(N(C)C)cc1`, for which the INHIBITION is 10.65%.
The same measure for `CCc1noc(CNCCn2cc(C)cn2)n1`: -24.75%.
Regarding `Cc1c(CNCCCOc2cccnc2)c2ccccc2n1CC(N)=O`, the INHIBITION was determined as 43.87%.
Next, `COCCn1cc(NC(=O)NCC(c2cccc(F)c2)N(C)C)cn1` (stereo not given): 45.57%.
For `CCc1nc(C)c(-c2nccn2CC2CCN(C3CCCC3)CC2)[nH]1`, the INHIBITION was 56.81%.
Next, `CN1CCN(C(=O)[C@H]2C[C@H]3[C@H](CCN3Cc3nccs3)O2)CC1`: 37.54%; `O=C(C1CCCCC1)N1CCC2(COc3ncccc3S(=O)(=O)N2)C1` (stereo not given): -15.49%.
The same measure for `CC(C)COCC1CN(Cc2cnn(C)c2)Cc2ncn(C)c21` (stereo not given): 79.02%; for `CCNC(=O)N(C)C(c1ccccc1)c1ccccn1` (stereo not given): -18.26%; for `Cc1cnc2n(c1=O)CC(C(=O)Nc1ccccc1Cl)CS2` (stereo not given): -51.94%.
The same measure for `CS(=O)(=O)NCCCN1CCCC1c1ccccc1` (stereo not given): 42.11%; for `CC1CCc2nc(O)c(C(=O)NCCc3cccs3)cc2C1` (stereo not given): 53.61%; for `OCC1CCC2(CC1)CN(Cc1ccccc1F)Cc1ccccc1O2` (stereo not given): 2.71%.
For `Cc1nccc(NCc2cc3n(n2)CCCN(S(C)(=O)=O)C3)n1`, the INHIBITION is listed as 8.89%.
Next, `Cc1c(C2N3CC4(C(C)C)CN2CC(C(C)C)(C3)C4=O)[nH]c(=O)[nH]c1=O` (stereo not given): -2.5%; `CS(=O)(=O)N1CCN(C(=O)c2cncs2)CC(C(N)=O)C1` (stereo not given): -33.32%; `CCCN1C[C@H](NC(=O)c2cccs2)[C@@H](c2ccc(OC)cc2)C1`: 53.65%.
As for `Cc1cccc(N2CCC3(CCCN3Cc3c(C)nn(C)c3C)CC2)n1`, the INHIBITION amounted to -28.5%.
Turning to `Cc1n[nH]c(C)c1NC(=O)CN1CCOC(Cn2cccn2)C1` (stereo not given), the INHIBITION came to 37.52%.
The same measure for `Cc1cc(C)n(CC(C)NC(=O)C2(c3ccccc3F)CC2)n1` (stereo not given): -45.89%; for `O=C(CCc1ccco1)Nc1cc(C(F)(F)F)c[nH]c1=O`: 19.35%; for `COC(=O)COc1nc(CC(C)C)c2c(c1C#N)CCCC2`: 26.06%.
Consider `CCc1noc(-c2ccc(SCC(=O)O)nc2)n1`, for which the INHIBITION is 47.9%.
As to `CCC(=O)NCC(=O)NC(C)c1ccc(OCCC(C)C)cc1` (stereo not given), the INHIBITION amounted to -14.65%.
Take `CCN(CC)S(=O)(=O)NCC(O)c1c(Cl)cccc1Cl` (stereo not given): the INHIBITION was 51%.
For `COc1ccnc(NC2CCN(CC(=O)Nc3ccccc3)CC2)n1`, the INHIBITION is listed as -37.65%.
Next, `COc1ccc(C[C@H]2CN(Cc3ccoc3)CC[C@@H]2OC)cc1`: 17.47%; `Cc1nnc(SCC(=O)c2cc3c(cc2Cl)NC(=O)C3)o1`: 54.73%; `CCN1CCNC(=O)C12CCN(S(=O)(=O)c1ccccc1)CC2`: -2%.
Next, `COc1ccc(CNC(=O)CCn2cc(C)cn2)cc1C`: -14.47%; `Fc1cc(CNCc2ccc3c(c2)CCO3)ccc1N1CCOCC1`: -10.05%.
Next, `CN1CCOC(CNCc2cnc(C(C)(C)C)s2)C1` (stereo not given): 11.01%; `CCN(Cc1cccc(Cl)c1)Cc1ncc(C(C)(C)C)o1`: 81.59%; `CCOc1ccc2ccccc2c1CNCC1CCNCC1`: -14.75%.
Turning to `O=C(C1CCCC1)N1CC2(CCN(C3COC3)CC2)Cc2ccccc21`, the INHIBITION is reported as -3.1%.
`O=C(CCn1cncn1)Nc1ccc(F)cc1OCC1CC1`: the INHIBITION is given as 14.47%.
For the compound `COCCN1CCC2(CC1)CN(C(=O)c1ccccc1)CCO2`, the INHIBITION is reported as 58.4%.
Regarding `CSc1nccc(N2CCC(NCc3ccc4c(c3)OCO4)CC2)n1`, the INHIBITION is 46.95%.
Next, `CCc1cc(NCc2cccnc2N2CCCCC2)n2ncnc2n1`: 64.9%; `COc1ccc2[nH]cc(C(=O)CNc3nc(C)cs3)c2c1`: 20.71%.
With `CN(CCn1cccn1)S(=O)(=O)c1cccc(F)c1C#N`, the INHIBITION is listed as -2.19%.
Next, `COc1ccccc1C1(CNc2cc(C(=O)N(C)C)ccn2)CC1`: 33.78%.
Next, `Cc1nccn1-c1nccnc1C1CCCN(C)C1` (stereo not given): 1.75%; `COc1c(C2CCCN2Cc2noc(C)n2)c(C)nn1C` (stereo not given): 21.83%.
In the case of `CCn1cnnc1C1CCN(C(=O)c2ccc3ccccc3n2)CC1`, the INHIBITION is listed as -6.48%.
With `O=C(c1ccc2ccccc2c1)C1CCCN(C(=O)Cn2cnnn2)C1` (stereo not given), the INHIBITION is given as 56.38%.
